{"source": "PubChem BioAssay AID1272365", "about": "(Small Molecule Screening Facility, UW Madison, 2020)", "note": "“And” between values parts separate entries of the source, which are not always exact repeats. Identical values can stand only once. About 2,600 (0.6%) of roughly 430,000 compounds were called active. Cut-off read from the data, not from the text of the source: active = inhibition mostly above about 37% (no sharp cut-off); inactive = mostly below about 20%. The sample as a whole holds a higher share of actives than the screen did."}
{"tested_on": "PriA–SSB C-terminal tail interaction (Klebsiella pneumoniae)", "experiment": "blocks PriA binding to SSB C-terminal tail, primary screen, biochemical, AlphaScreen (AID 1272365);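 note: plate controls were negative control peptide for no effect and reference peptide for full effect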", "conditions": "AlphaScreen SSBct-PriA binding, biotinylated peptide; at 33 µM, stronger effect = higher value"}
{"smiles": "COc1cccc(CCNC(=O)C2CS(=O)(=O)CN2C(=O)c2ccccc2)c1", "note": "(stereo not drawn)", "inhibition": "-9% (inactive)"}
{"smiles": "CCOC(=O)N1CCC(NC(=O)Cc2csc(Nc3ccc(F)cc3)n2)CC1", "inhibition": "2% (inactive)"}
{"smiles": "Oc1c(CN2CCOCC2)ccc(CN2CCOCC2)c1O", "inhibition": "-7.99% (inactive)"}
{"smiles": "Cc1c(CCOC(=O)CC23CC4CC(CC(C)(C4)C2)C3)sc[n+]1Cc1ccc([N+](=O)[O-])cc1", "inhibition": "6.21% (inactive)"}
{"smiles": "CC(=O)N(C)c1ccc(OC[C@@H](O)CN(c2ccc(C)cc2)S(=O)(=O)c2ccc(C)cc2)cc1", "inhibition": "-17% (inactive)"}
{"smiles": "CC(=O)Nc1ccc(N2C(=O)c3cccc4cccc(c34)C2=O)cc1", "inhibition": "5% (inactive)"}
{"smiles": "O[C@H](c1ccncc1)c1c(-c2ccccc2)[nH]c2ccccc12", "inhibition": "2% (inactive)"}
{"smiles": "O=C(Nc1ccc([N+](=O)[O-])cc1Br)C12CC3CC(CC(C3)C1)C2", "inhibition": "-8% (inactive)"}
{"smiles": "O=S(=O)(CCc1ccccc1)N1CCN(c2ccc(-c3ccccc3)nn2)CC1", "inhibition": "-3% (inactive)"}
{"smiles": "Cc1ccccc1C(=O)NCC(c1ccco1)N1CCc2ccccc21", "note": "(stereo not drawn)", "inhibition": "-7.16% (inactive)"}
{"smiles": "CCOc1ccc2nc(N(CCN(C)C)C(=O)c3ccc(S(=O)(=O)N4CCC(C)CC4)cc3)sc2c1", "inhibition": "29% (inactive)"}
{"smiles": "O=C(c1ccc(F)cc1)c1cn(Cc2ccc(F)cc2)c2cc3c(cc2c1=O)OCCO3", "inhibition": "115% (active)"}
{"smiles": "COc1ccccc1CCNC(=O)CSc1nnc2ccc(-c3cccnc3)nn12", "inhibition": "-8.11% (inactive) and 15% (inactive)"}
{"smiles": "CC(C)NC(=O)c1ccccc1Nc1c([N+](=O)[O-])cc(C(F)(F)F)cc1[N+](=O)[O-]", "inhibition": "56% (active)"}
{"smiles": "Cc1nc(N2CCCC2)nc(C)c1NC(=O)c1cccc(Cl)c1", "inhibition": "-6% (inactive)"}
{"smiles": "CCc1nc(-c2ccc(N3CCN(C(=O)c4cc5cccc(OC)c5o4)CC3)nc2)no1", "inhibition": "-1% (inactive)"}
{"smiles": "CC(=O)c1c(C)n(-c2ccc(C)cc2)c2ccc(O)cc12", "inhibition": "-0.78% (inactive)"}
{"smiles": "O=C(c1ccc(S(=O)(=O)NCc2cccnc2)o1)N1CCC(Cc2ccccc2)CC1", "inhibition": "5% (inactive)"}
{"smiles": "CS(=O)(=O)N1CCN(C(=O)c2cnn3c2OCCC3)CC1", "inhibition": "6% (inactive)"}
{"smiles": "CC1CCN(c2ccc(C(=O)Nc3nnc(C4CC4)s3)cc2[N+](=O)[O-])CC1", "inhibition": "-10.1% (inactive)"}
{"smiles": "COc1cc2nc(SCc3cc(=O)n4cc(Cl)ccc4n3)n3nc(C)nc3c2cc1OC", "inhibition": "-5% (inactive)"}
{"smiles": "O=C1CCC(C(=O)Nc2nc(CC(=O)N3CCN(c4ccccn4)CC3)cs2)N1", "note": "(stereo not drawn)", "inhibition": "8% (inactive)"}
{"smiles": "CCCCCCCCn1c(NS(=O)(=O)c2ccc(Cl)cc2)c(S(=O)(=O)c2ccccc2)c2nc3ccccc3nc21", "inhibition": "49.6% (inactive)"}
{"smiles": "COc1ccccc1CCNC(=O)C(=O)NC[C@@H](c1ccco1)N1CCc2ccccc21", "inhibition": "8% (inactive)"}
{"smiles": "OCc1cccc2cccnc12", "inhibition": "41.4% (inactive)"}
{"smiles": "CCOc1ccc(-c2ccc(=O)n(CCNC(=O)C3CC3)n2)cc1", "inhibition": "6% (inactive)"}
{"smiles": "Cn1ccnc1SCC1CCN(C(=O)c2nc3ccccc3s2)CC1", "inhibition": "39% (active)"}
{"smiles": "Cc1cc(-c2nnc(NC(=O)c3ccc(C(=O)c4ccccc4)cc3)o2)nn1C", "inhibition": "3% (inactive)"}
{"smiles": "CCCN1CCCc2cc(CCNC(=O)c3ccco3)ccc21", "inhibition": "56% (active)"}
{"smiles": "Cc1cc(-c2nnc(NC(=O)C(c3ccccc3)c3ccccc3)o2)nn1C", "inhibition": "85% (active)"}
{"smiles": "O=C(c1cc2ccccc2o1)N1CCN(C(=O)C2CC2c2ccccc2)CC1", "note": "(stereo not drawn)", "inhibition": "2% (inactive)"}
{"smiles": "CC(OC(=O)CN1C(=O)COc2ccccc21)C(=O)NCc1ccc(F)cc1", "note": "(stereo not drawn)", "inhibition": "4.53% (inactive)"}
{"smiles": "CCCn1c(=N)n(CC(=O)c2ccc(Cl)c(Cl)c2)c2ccccc21", "inhibition": "-3.72% (inactive)"}
{"smiles": "Cc1ccc(SCCC(=O)Nc2nc(-c3ccc4c(c3)OCCO4)cs2)cc1", "inhibition": "8% (inactive)"}
{"smiles": "CC(=O)N1N=C(c2ccncc2)OC1(Cc1ccccc1)Cc1ccccc1", "inhibition": "-8.22% (inactive)"}
{"smiles": "Cc1cc(C)c2c(n1)nn1c(NCc3ccc(Cl)cc3Cl)cc(C)nc21", "inhibition": "-9% (inactive)"}
{"smiles": "Cc1ccc2cc(C)c(N3CCC(C)CC3)nc2c1", "inhibition": "-34.6% (inactive)"}
{"smiles": "Cn1c(-c2ccc(F)cc2)cnc1SCC(=O)NNC(=O)Cc1ccccc1", "inhibition": "-3.92% (inactive)"}
{"smiles": "Cc1ccc2nc(C(=O)O)cc(Nc3ccc(C)c(C)c3)c2c1", "inhibition": "-5% (inactive)"}
{"smiles": "N#Cc1nccnc1O[C@H]1CCCN(C(=O)c2ccc3nc[nH]c3c2)C1", "inhibition": "-19% (inactive)"}
{"smiles": "Cc1ccc2cc(CCNC(=O)c3c(-c4ccccc4Cl)noc3C)c(=O)[nH]c2c1", "inhibition": "4.89% (inactive)"}
{"smiles": "Cc1cccc(C(=O)Nc2nnc(Cc3c[nH]c4ccccc34)s2)c1", "inhibition": "6.73% (inactive)"}
{"smiles": "Cc1ccc(NC(=O)C(=O)NCC(c2ccc(F)cc2)N2CCN(C)CC2)cc1Cl", "note": "(stereo not drawn)", "inhibition": "-4% (inactive)"}
{"smiles": "O=C(Nc1cnc(-n2ccnc2)nc1)c1ccccc1Cl", "inhibition": "-6% (inactive)"}
{"smiles": "CCn1nccc1C(=O)Nc1ccc(-c2nc3ccccc3o2)cc1", "inhibition": "83% (active)"}
{"smiles": "O=C(NCC1(c2ccsc2)CCCC1)Nc1cccs1", "inhibition": "53% (active)"}
{"smiles": "CC(C)C(NC(=O)c1ccc([N+](=O)[O-])cc1)c1nc2ccccc2[nH]1", "note": "(stereo not drawn)", "inhibition": "-6% (inactive)"}
{"smiles": "CC(=O)Nc1nnc(Cc2ccc(F)cc2)o1", "inhibition": "1% (inactive)"}
{"smiles": "COc1ccc(NC(=O)NCC(c2ccc3c(c2)CCCN3C)N2CCCC2)cc1OC", "note": "(stereo not drawn)", "inhibition": "25% (inactive)"}
{"smiles": "O=C(c1ccc([N+](=O)[O-])o1)N1CCN(c2ncnc3c2nnn3-c2cccc(F)c2)CC1", "inhibition": "-10% (inactive)"}
{"smiles": "O=C(C[C@@H]1C/C=C/CC[C@H](Cc2ccc(F)cc2)C(=O)OC[C@@H](Cc2ccccc2)NC1=O)NCCO", "inhibition": "-9.28% (inactive)"}
{"smiles": "CCOC(=O)CSc1ncc(-c2ccc(OC)cc2)n1-c1ccccc1C", "inhibition": "53% (active)"}
{"smiles": "COC(=O)C1CCN(C(=O)C(=O)c2c[nH]c3ccccc23)CC1", "inhibition": "6% (inactive)"}
{"smiles": "Cc1cc(OCC(=O)NC2CCN(C)CC2)ccc1[N+](=O)[O-]", "inhibition": "-23% (inactive)"}
{"smiles": "Cc1cccc(CCNS(=O)(=O)c2ccc(S(=O)(=O)NC3CCCC3)cc2)c1", "inhibition": "-8.63% (inactive)"}
{"smiles": "CCN(CC)CCC(c1ccc2c(c1)OCO2)c1c(OC)cc(OC)c2c(-c3ccccc3)cc(=O)oc12", "note": "(stereo not drawn)", "inhibition": "24.5% (inactive)"}
{"smiles": "O=C(CSc1ccc(-c2ccccn2)nn1)Nc1ccccc1", "inhibition": "90.4% (active)"}
{"smiles": "O=C(ON=Cc1ccc(N2CCCCC2)c([N+](=O)[O-])c1)c1c(F)cccc1F", "inhibition": "41.1% (active)"}
{"smiles": "CC(=NNC(=O)c1c(Cl)c(C)nn1C)c1cccc(NC(=O)C2CCCC2)c1", "inhibition": "2.34% (inactive)"}
{"smiles": "CC1CCN(c2oc(-c3ccccc3F)nc2C#N)CC1", "inhibition": "42.8% (active)"}
{"smiles": "CCC(=O)N1CCc2ccc(NC(=O)CCC3CCCC3)cc2C1", "inhibition": "-6% (inactive)"}
{"smiles": "COc1cccc2cc(C(=O)C3=C(O)C(=O)N(CCN(C)C)[C@@H]3c3ccccc3F)oc12", "inhibition": "-20% (inactive)"}
{"smiles": "COC(=O)c1ccc(S(=O)(=O)NCC2(c3ccc(F)cc3)CC2)cc1", "inhibition": "-24% (inactive)"}
{"smiles": "O=C(NC[C@H]1CCCN1c1ccccc1)c1cc(-c2ccco2)[nH]n1", "inhibition": "47% (active)"}
{"smiles": "COc1ccc(-c2nnc(SCC(=O)Nc3cccnc3Cl)n2C)cc1", "inhibition": "2.83% (inactive)"}
{"smiles": "O=C(CN1C(=O)COc2ccccc21)Nc1ccc(F)cc1", "inhibition": "48.3% (active)"}
{"smiles": "COc1cc(NS(=O)(=O)c2ccc(NC(=O)c3cc4c(ccc5ccccc54)oc3=O)cc2)ncn1", "inhibition": "-16% (inactive)"}
{"smiles": "COc1ccc(CCC(=O)NCCCn2nc(-c3ccccc3)ccc2=O)cc1", "inhibition": "2% (inactive)"}
{"smiles": "CCSc1nnc(NC(=O)CSc2nnc(CNC(=O)c3cccs3)o2)s1", "inhibition": "-13% (inactive)"}
{"smiles": "c1ccc(-c2nnc3c4ccccc4c4ccccc4c3n2)nc1", "inhibition": "81% (active)"}
{"smiles": "O=C(CSc1ncc(-c2cccc(Br)c2)o1)NCc1ccc2c(c1)OCO2", "inhibition": "-4% (inactive)"}
{"smiles": "O=C1c2ccccc2C(=O)c2c1cccc2N1CCN(C/C=C/c2ccccc2)CC1", "inhibition": "68.2% (active)"}
{"smiles": "CCOC(=O)c1c(NC(=O)c2c(F)cccc2F)sc2c1CCN(C(=O)OCC)C2", "inhibition": "-7% (inactive) and -12% (inactive)"}
{"smiles": "C(#Cc1ccc2noc(-c3ccccc3)c2c1)c1ccccc1", "inhibition": "-6% (inactive)"}
{"smiles": "CC(C)Oc1ccc(C(=O)Nc2cc(=O)n(C)c(=O)n2C)cc1", "inhibition": "-9.4% (inactive)"}
{"smiles": "O=C(Oc1ccc(C(=S)N2CCOCC2)cc1)c1ccc(F)cc1", "inhibition": "-4.78% (inactive)"}
{"smiles": "Cc1cc(C(=O)OCC(=O)NCc2ccco2)c(C)n1-c1ccccc1", "inhibition": "-5.93% (inactive)"}
{"smiles": "O=C1C(=O)N(CN2CCN(C(c3ccccc3)c3ccccc3)CC2)c2ccccc21", "inhibition": "-1% (inactive)"}
{"smiles": "COc1ccc(C)cc1NC(=O)Cc1cc(=O)[nH]c(SCc2ccc(F)cc2)n1", "inhibition": "-4% (inactive)"}
{"smiles": "COCCN1CCCc2ccc(NS(=O)(=O)CCc3ccccc3)cc21", "inhibition": "34% (active)"}
{"smiles": "Cc1ccc(C(=O)Oc2ccc(C(=S)N3CCOCC3)cc2)cc1", "inhibition": "-12.7% (inactive)"}
{"smiles": "O=C(CSc1ncc(-c2ccccc2)n1-c1ccc(F)cc1)N1CCCC1", "inhibition": "43% (active)"}
{"smiles": "O=C(CCN1CCOCC1)N1N=C(c2ccccc2)CC1c1cccc([N+](=O)[O-])c1", "note": "(stereo not drawn)", "inhibition": "8% (inactive)"}
{"smiles": "CNC(=O)NC(=O)C(C)N1CCN(C/C=C/c2ccccc2)CC1", "note": "(stereo not drawn)", "inhibition": "7.15% (inactive)"}
{"smiles": "NC(=NOC(=O)C1CCCCC1)c1ccc(Br)cc1", "inhibition": "-26.4% (inactive)"}
{"smiles": "COc1ccccc1CCNC(=O)CSc1ccc(-c2ccccn2)nn1", "inhibition": "81.7% (active)"}
{"smiles": "CCOc1ccc2nc(N(CCN(C)C)C(=O)c3ccc4ccccc4c3)sc2c1", "inhibition": "14.2% (inactive) and 45% (active)"}
{"smiles": "CSc1ccccc1NC(=O)C(=O)NCCC(O)c1ccc2c(c1)OCO2", "note": "(stereo not drawn)", "inhibition": "13% (inactive)"}
{"smiles": "COC1(CNC(=O)C2CCN(S(C)(=O)=O)CC2)CCSC1", "note": "(stereo not drawn)", "inhibition": "-5% (inactive)"}
{"smiles": "O=C(Nc1ccc(OC(F)(F)F)cc1)C(=O)Nc1ccccc1[N+](=O)[O-]", "inhibition": "4% (inactive)"}
{"smiles": "CCc1ccccc1NC(=O)NCCOc1ccc2nnc(-c3cccc(F)c3)n2n1", "inhibition": "-4% (inactive)"}
{"smiles": "O=C(c1ccccc1)c1sc(NC(=O)c2cc(-c3ccccc3)nc3ccccc23)nc1-c1ccccc1", "inhibition": "10% (inactive)"}
{"smiles": "O=C(Nc1nccs1)C1CCCN1S(=O)(=O)c1cccc2cccnc12", "note": "(stereo not drawn)", "inhibition": "-2.31% (inactive)"}
